About 4,300 (8.3%) of roughly 52,000 compounds were called active. Shown is part of a subset that was picked to be rich in actives. Unmarked numbers belong to inactive results. Cut-off read from the data, not from the text of the source: active = survival mostly below about 52% (no sharp cut-off); inactive = mostly above about 56%.

This experiment deals with DeltatarO mutant. Briefly: growth inhibition of S. aureus wild type versus tarO mutant, primary screen, teichoic acid synthesis inhibitors, RN4220, OD600 (AID 463173). Particulars: OD600, 18 h, active compounds read low, screened at 18.75 µg/mL (by protocol).
With `O=C(CSc1cn(CC(=O)N2CCCC2)c2ccccc12)Nc1cc(C(F)(F)F)ccc1Cl`, the survival was 52%.
The figure for `Cc1ccc(Nc2c(-c3ccc(N4CCOCC4)cc3)nc3ncccn23)c(C)c1` is 80%; for `CCCCc1ccc(NC(=O)CSc2nc(=O)[nH]c3c2CCCC3)cc1` it is 74%.
Take `COc1cccc(NC(=O)CCNS(=O)(=O)c2ccc3c(c2)oc(=O)n3C)c1`: the survival was 90%.
The figure for `Cc1ccc(NCc2cc3cc4c(cc3n(CC(=O)Nc3ccc(C)cc3)c2=O)OCCO4)cc1` is 32% (active); for `Cc1ccc(-c2nc3sc(CCNC(=O)c4ccc(Br)o4)c(C)n3n2)cc1` it is 84%.
Turning to `CCOC(=O)CSc1nc2cc3c(cc2c(=O)n1CCCC(=O)NCc1ccc2c(c1)OCO2)OCO3`, the survival is 83%.
The figure for `O=C(NC1CCCC1)C(c1ccccc1)N(Cc1ccccc1F)C(=O)c1ccco1` (stereo not given) is 102%; for `COc1ccc(-c2cc(C)no2)cc1S(=O)(=O)N1CCc2ccccc21` it is 67%.
On to `COc1ccc(-n2nc(C(=O)Nc3ccc(C)cn3)c3c4ccccc4n(C)c3c2=O)cc1`, for which the survival is 76%.
With `O=c1c(S(=O)(=O)c2cccc(Cl)c2)cn(Cc2ccccc2)c2cc(N3CCCCC3)c(F)cc12`, the survival was 89%.
To `COC(=O)c1ccc(Cl)cc1NC(=O)Nc1nnc(N(C)C2CCCCC2)s1` belongs 81%.
`Cc1ccc(NC(=O)c2c(C)nc3sc(C(=O)Nc4ccc(F)cc4)c(N)c3c2-c2ccc(C)o2)c(C)c1`: the survival is 60%.
To `CC(C)c1ccc2occ(CC(=O)Nc3ccccc3Cl)c2c1` belongs 85%.
As for `CCCOc1ccc(-c2nc(N3CCC(C)CC3)c3ccccc3n2)cc1`, the survival was -1% (active).
`Cc1cc(NC(=O)CCn2c(=O)c3cccn3c3cccnc32)ccc1Br`: the survival was 102%.
Regarding `Cc1ccc(S(=O)(=O)CC(=O)Nc2sc3c(c2C#N)CCCCC3)cc1`, the survival was 72%.
To `CCS/C=C/C#CC1(O)CCCCC1` belongs 90%; to `CCCCNc1cc(N2CCN(C3CCCCC3)CC2)c2noc3c2c1C(=O)c1ccccc1-3`, -5% (active); to `COc1ccc(-c2cc3nc(C)c(CCC(=O)Nc4cccc(C(F)(F)F)c4)c(C)n3n2)c(OC)c1`, 92%.
In the case of `O=C1CCCc2c1cc(C(=O)N1CCOCC1)c(=O)n2-c1ccccc1`, the survival is 69%.
`Cc1ccccc1Nc1c(-c2ccsc2)nc2c(C)cccn12`: the survival is 8% (active).
`CC1(C)Cc2[nH]c(=S)c(C#N)cc2CO1`: the survival was 88%.
The figure for `CCc1ccccc1NC(=O)c1cnc(N2CCCCC2)c2ccccc12` is 96%; for `CCOc1ccc(CCNC(=O)c2cnc3sc(N4CCC(C)CC4)nn3c2=O)cc1` it is 84%.
To `COc1ccc(C)cc1NC(=O)c1ccc2c(=O)n3c(nc2c1)CCCCC3` belongs 65%; to `COc1ccc(-c2nc3ccccc3n2Cc2ccc(C(C)C)cc2)cc1`, 4% (active); to `CCc1ccc(C2C(C(=O)Nc3ccccc3)=C(C)Nc3c(C(=O)Nc4ccc(C)cc4)cnn32)cc1` (stereo not given), 17% (active).
Consider `O=C(Nc1ccc(F)c(Cl)c1)N1CCC2(CC1)Oc1ccccc1C(=O)N2Cc1ccccc1F`, for which the survival is 55%.
As for `Cc1ccc(CCNC(=O)CCn2nc(-c3ccc(C)cc3)ccc2=O)cc1`, the survival is 94%.
To `CCOC(=O)c1cnc(SCC)[nH]c1=O` belongs 41% (active).
The figure for `CN(Cc1ccccc1)C(=O)CSc1nc(-c2ccc(F)cc2)cc(C(F)(F)F)n1` is 31% (active); for `CCOC(=O)C(C)Sc1nc(-c2ccccc2Cl)cc(-c2ccccc2)c1C#N` (stereo not given) it is 64%; for `CCOc1cc(C(=O)OCc2cc(=O)n3nc(CC)sc3n2)cc(OCC)c1OCC` it is 87%.
Turning to `CCCCc1ccc(NC(=O)CSc2nnc3[nH]c(=O)cc(C)n23)cc1`, the survival was 95%.
The figure for `COC(=O)NCC(c1cccnc1)N1CCN(c2ccc(F)cc2)CC1` (stereo not given) is 83%; for `Cc1cccc(NC(=O)Cn2c(=O)c3cccn3c3ccccc32)c1C` it is 43% (active); for `CCCOc1cccc(C2c3c(-c4ccccc4O)n[nH]c3C(=O)N2Cc2ccco2)c1` (stereo not given) it is 2% (active).
To `Cc1ccc(CSc2nnc(-n3c(=O)c(C#N)cc4c(=O)n5cccc(C)c5nc43)s2)cc1` belongs 101%; to `COc1ccc(S(=O)(=O)NNC(N)=S)cc1`, 100%.
Take `Cc1cn2c(=O)cc(COC(=O)c3ccc(NC(=O)c4ccccc4C)cc3)nc2s1`: the survival was 101%.
Consider `Cn1cc(S(=O)(=O)N2CCCC2)cc1C(=O)Nc1ccc(F)cc1F`, for which the survival is 77%.
In the case of `COc1ccc(-c2nc(S(=O)(=O)c3ccc(C)cc3)c(N3CCCCC3)o2)cc1`, the survival was 54%.
To `COc1ccc(-c2nnc(Nc3ccc(OCC(N)=O)cc3)c3ccccc23)cc1` belongs 69%; to `COc1ccccc1-c1nc(S(=O)(=O)c2ccc(Cl)cc2)c(N2CCCCCC2)o1`, 60%.
To `COc1ccc(-c2cc(C(F)(F)F)nc(NCc3ccccc3)n2)cc1OC` belongs 42% (active).
To `COc1cccc(C(=O)Nc2nc(-c3nnn(-c4cc(C)ccc4C)c3C)ns2)c1` belongs 88%; to `O=S(=O)(Nc1ccc(-c2ccc(N3CCCC3)nn2)cc1)c1cc(F)ccc1F`, 96%.
In the case of `CN1CCN(CCCNC(=O)c2cnn(-c3ccccc3)c2-n2cccc2)CC1`, the survival is 87%.
Consider `COc1cc(NC(=O)CSc2nc3ncccc3o2)cc(OC)c1`, for which the survival was 64%.
To `CCOc1ccc(-n2c(SCC(=O)Nc3cc(C)ccc3C)nc3c([nH]c4ccccc43)c2=O)cc1` belongs 75%; to `Cc1ccc(C(c2sc3nc(-c4ccco4)nn3c2O)N2CCC3(CC2)OCCO3)cc1` (stereo not given), 78%; to `COc1nc(-c2ccc(C)cc2)ccc1-c1noc(-c2ccccc2Br)n1`, 19% (active).
The figure for `O=S(=O)(NC1CCCC1)c1ccc(Br)cc1` is 93%; for `CCOc1ccc(C(=O)c2cn(Cc3ccccc3)c3c(F)cc(F)cc3c2=O)cc1` it is 78%.
To `Cc1ccc(N2CC(NC(=O)CCCc3ccccc3)CC2=O)cc1` (stereo not given) belongs 66%; to `COC(=O)c1c(-c2ccc(Cl)cc2)noc1N1CCN(c2cccc(C)c2C)CC1`, 79%.
Consider `Cc1cccc(-c2nc(CN3CCCC(C(=O)NCc4ccc(Cl)cc4)C3)c(C)o2)c1` (stereo not given), for which the survival is 18% (active).
On to `CCCCNC(=O)CSc1nc2n[nH]c(C)c2c(=N)n1-c1ccccc1CC`, for which the survival was 89%.
The figure for `CC(=O)Nc1ccc(OCC(O)CN2CCN(c3ccc(C)c(Cl)c3)CC2)cc1` (stereo not given) is 76%.
